Compound activity from PubChem BioAssay.
Compounds with a hit are over-represented: about 7.5% of the library has one in this group of screens.
FLuc modulator – qHTS profiling assay for firefly luciferase inhibitor/activator using purifed enzyme and Km concentrations of substrates (counterscreen for miR-21 project). Luciferin 4-monooxygenase (Photinus pyralis), P08659. purified FLuc, Km substrates, luminescence inhibition. Potency, µM (highest dose often 57.5 µM), for inactives: at the top dose activity change, negative = inhibition, actives largely listed as inhibitors. 360,000 compounds, 6.9% hits;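 also: plate controls were vehicle for no effect and reference inhibitor for full effect; nearly all actives have a fitted effect of over 55% in size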
Target sequence (P08659 whole entry, looked up): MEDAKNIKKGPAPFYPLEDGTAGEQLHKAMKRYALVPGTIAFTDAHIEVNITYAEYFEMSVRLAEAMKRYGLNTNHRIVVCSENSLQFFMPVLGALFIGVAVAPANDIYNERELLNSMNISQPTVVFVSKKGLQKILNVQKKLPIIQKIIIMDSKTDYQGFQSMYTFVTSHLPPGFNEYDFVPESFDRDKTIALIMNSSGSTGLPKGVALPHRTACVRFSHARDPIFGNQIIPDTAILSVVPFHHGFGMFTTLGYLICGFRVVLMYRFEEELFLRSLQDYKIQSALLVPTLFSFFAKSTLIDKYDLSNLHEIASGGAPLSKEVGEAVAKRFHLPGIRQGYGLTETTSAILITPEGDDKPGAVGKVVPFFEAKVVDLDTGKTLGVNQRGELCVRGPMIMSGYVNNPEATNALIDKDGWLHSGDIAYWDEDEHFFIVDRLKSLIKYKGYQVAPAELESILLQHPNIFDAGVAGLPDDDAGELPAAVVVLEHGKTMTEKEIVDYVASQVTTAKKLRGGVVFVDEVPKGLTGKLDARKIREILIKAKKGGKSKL
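Purified P. pyralis luciferase, 10 nM final, with Km-level 10 uM D-luciferin and 10 uM ATP in 50 mM Tris acetate pH 7.5, 10 mM Mg acetate, 0.01% Tween-20, 0.05% BSA; 6-point qHTS titration about 60 µM downward; luminescence read.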
Rab9 prom act – qHTS Assay for Rab9 Promoter Activators | Huh7 Rab9 promoter-luciferase reporter, luminescence, 24 h | Potency, µM (titrated, usually from 9.22 µM), inactives show top-dose activation, negative = inhibition, actives largely listed as activators | 320,000 compounds, 2.8% hits | AID 485297, 2010; also: % of control where 0% means no effect; nearly all actives have a fitted effect of over 60% in size
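Stable Rab9-luc Huh7, 1500 cells/well, 2 h settle; cmpd in DMSO, 24 h, 37 °C/5% CO2; luciferase reagent 10 min RT; luminescence.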
KinaseGlo FLuc – Counterscreen for Luciferase (Kinase-Glo TM) Inhibition; Luciferin 4-monooxygenase (Photuris pensylvanica), Q27757; Kinase-Glo luciferase, ATP luminescence, 8 min; Potency, µM (doses to about 38.3 µM), for inactives: at the highest dose activity change, negative = inhibition, usual class: inhibitors; 200,000 compounds, 0.28% hits; also: % is scaled to controls: 0 for no effect and ±100 for the full control effect; nearly all actives have a fitted effect of over 60% in size
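Compound is pinned into ATP-containing buffer (10 uM ATP, imidazole pH 7.2, 7 mM MgCl2). Kinase-Glo luciferase reagent is then added. Light output is recorded following an 8-min room-temperature incubation.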
NPC1 promoter act – qHTS Assay for NPC1 Promoter Activators; Huh7 NPC1 promoter luciferase reporter, 24 h; Potency, µM (top dose mostly 9.22 µM), for inactives: at the highest dose activation, usual class: activators; 320,000 compounds, 2.4% hits; AID 485313, 2010; also: % of control where 0% means no effect; nearly all actives have a fitted effect of over 60% in size
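In 1536-well qHTS, Huh7 cells harboring an NPC1 promoter–luciferase construct received compound for 24 h; activation was quantified by luminescence following luciferase reagent addition.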
ELG1 genotox – qHTS screen for small molecules that induce genotoxicity in human embryonic kidney (HEK293T) cells expressing luciferase-tagged ELG1; Potency, µM (series often up to 46 µM), without a hit: top-dose activity change, positive = activation, actives largely listed as activators; HEK293T ELG1-luciferase reporter, luminescence, 16 h; 330,000 compounds, 1.3% hits; AID 504466, 2011; also: % of control where 0% means no effect; nearly all actives have a fitted effect of over 60% in size
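HEK293T cells expressing luciferase-tagged ELG1 were exposed to compound or DMSO vehicle for 16 hr at 37 °C and 5% CO2. Luciferase activity was then measured with ONE-Glo after 30 min at room temperature.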
SMN2 splice up – qHTS Assay for Enhancers of SMN2 Splice Variant Expression. HEK293 SMN2-luciferase splicing reporter, luminescence, 30-36 h. Potency, µM (top dose mostly 46.1 µM), without a hit: top-dose activity change, positive = activation, actives largely listed as activators. 210,000 compounds, 2.8% hits; also: % of control where 0% means no effect; nearly all actives have a fitted effect of over 55% in size
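qHTS luciferase splicing reporter: luminescence rises when SMN2 exon 7 is included in transfected HEK293 cells. Compound exposure lasted 30-36 h at 37C, with 4.5 mM final sodium butyrate as control, followed by a ONE-Glo read.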
Starred values were filed as active, the others as inactive. Calls follow the shape of the dose curve; as a rule, active = well fitted curve in the direction sought with a large enough effect; inconclusive = small, poorly fitted or top-dose-only effect, or another doubt; inactive = no such curve, though single readings can be large; an effect the other way counts as inactive or inconclusive. Potency is read from the fitted curve at half-maximal effect.

How did CCCCCCSC1=C(C#N)C(=O)NC2(CCCCC2)S1 do in these assays?
FLuc modulator: 24µM*; Rab9 prom act: -2%; KinaseGlo FLuc: 1%; NPC1 promoter act: 3%; ELG1 genotox: inconclusive; SMN2 splice up: 19%

What do the screens show for `O=C(Nc1ccc(NC(=O)c2cccs2)cc1Cl)c1ccco1`?
FLuc modulator: -5%; Rab9 prom act: inconclusive; KinaseGlo FLuc: inconclusive; NPC1 promoter act: inconclusive; ELG1 genotox: inconclusive

What do the screens show for `CCOc1ccc(NC(=O)CN2C(=O)C(c3ccccc3)=NC23CCCCCC3)cc1`?
FLuc modulator: -4%; SMN2 splice up: 32%

Results for Oc1ccc(O)c(Cc2nc3ccccc3s2)c1 ?
FLuc modulator: inconclusive; Rab9 prom act: -3%; KinaseGlo FLuc: -4%; NPC1 promoter act: -9%; ELG1 genotox: -3%; SMN2 splice up: 0%

Results for CCCCC(=O)Nc1nc2ccc(C(=O)OC)cc2s1 ?
FLuc modulator: inconclusive; Rab9 prom act: 2.2µM*; KinaseGlo FLuc: -2%; NPC1 promoter act: inconclusive; ELG1 genotox: inconclusive; SMN2 splice up: inconclusive

Results for Cc1ccc(C)c(N2C(=O)N(C)c3ccccc3S2(=O)=O)c1 ?
FLuc modulator: 3%

How did Cc1ccc(-n2c(C)cc(/C=C3/SC(=O)N(CC(=O)N4CCOCC4)C3=O)c2C)nc1 do in these assays?
FLuc modulator: 1.5µM*; Rab9 prom act: inconclusive; NPC1 promoter act: inconclusive; ELG1 genotox: inconclusive

What do the screens show for `COc1ccc2cc(-c3csc(-c4cccnc4)n3)ccc2c1`?
FLuc modulator: 2.1µM*; Rab9 prom act: inconclusive; KinaseGlo FLuc: -9%; NPC1 promoter act: 3.2µM*; ELG1 genotox: 13µM*; SMN2 splice up: 13µM*

How did COc1ccc(-c2cn[nH]c2C)cc1 do in these assays?
FLuc modulator: -9%; Rab9 prom act: -3%; NPC1 promoter act: 5%; ELG1 genotox: -7%

How did Cc1csc(NC(=O)c2ccc(N3CCCC3=O)cc2)n1 do in these assays?
FLuc modulator: 1.9µM*; Rab9 prom act: 0.32µM*; KinaseGlo FLuc: 13µM*; NPC1 promoter act: inconclusive; ELG1 genotox: 0.65µM*; SMN2 splice up: 0.56µM*

How did Cc1cc(/C=N/NC(N)=S)c(C)n1-c1cccc(Cl)c1 do in these assays?
FLuc modulator: -5%; Rab9 prom act: -7%; KinaseGlo FLuc: 2%; NPC1 promoter act: -3%; ELG1 genotox: -2%; SMN2 splice up: -18%

How did O=C(CSc1nc2ccccc2s1)Nc1ccc2c(c1)oc1ccccc12 do in these assays?
FLuc modulator: -2%; Rab9 prom act: 24%; KinaseGlo FLuc: -3%; NPC1 promoter act: 17%; ELG1 genotox: 8%; SMN2 splice up: 11µM*

What do the screens show for `CN(C)S(=O)(=O)Oc1ccc(C(=O)Nc2cccc(Cl)c2)cc1`?
FLuc modulator: 12µM*; Rab9 prom act: inconclusive; KinaseGlo FLuc: -1%; NPC1 promoter act: inconclusive; ELG1 genotox: inconclusive; SMN2 splice up: 13µM*

Results for O=[N+]([O-])c1ccc(-c2nc3ccc([N+](=O)[O-])cc3[nH]2)cc1 ?
FLuc modulator: 2.7µM*; Rab9 prom act: inconclusive; KinaseGlo FLuc: -4%; NPC1 promoter act: 1.6µM*; ELG1 genotox: 0%

Results for O=[N+]([O-])c1ccc(CSc2nnc(SCc3ccc(Cl)cc3)s2)cc1 ?
FLuc modulator: -3%; Rab9 prom act: 9%; NPC1 promoter act: 0%; ELG1 genotox: -5%

What do the screens show for `O=C(/C=C/c1ccc2c(c1)OCO2)Nc1nc(-c2ccc(F)cc2)cs1`?
FLuc modulator: inconclusive; Rab9 prom act: -1%; KinaseGlo FLuc: 0%; NPC1 promoter act: -1%; ELG1 genotox: 0%; SMN2 splice up: -61%

What do the screens show for `CCOc1ccc(CNC(=O)C2CCCN(c3nn4cc(-c5ccc(F)cc5)nc4s3)C2)cc1` (stereo not drawn)?
FLuc modulator: -17%

Results for O=C(NCC1CCCO1)c1cn(-c2ccccc2)nc1-c1ccc(F)cc1 (stereo not drawn) ?
FLuc modulator: 11µM*; Rab9 prom act: 7%; NPC1 promoter act: 3%; ELG1 genotox: -2%

Results for Oc1ccc(Nc2nc(-c3ccc(Cl)cc3)nc3ccccc23)cc1 ?
FLuc modulator: inconclusive; SMN2 splice up: 22%

How did O=C1ON=C(c2ccccc2)/C1=C/c1ccc(OS(=O)(=O)c2ccccc2)cc1 do in these assays?
FLuc modulator: -19%; Rab9 prom act: -1%; KinaseGlo FLuc: 3%; NPC1 promoter act: 1%; ELG1 genotox: 2%; SMN2 splice up: -17%

Results for Cn1cc(/C=N/NC(=O)c2cc3cc(Br)ccc3o2)c2ccccc21 ?
FLuc modulator: 8.5µM*; Rab9 prom act: 5%; NPC1 promoter act: 9%; ELG1 genotox: -1%

What do the screens show for `O=C(Cc1ccccc1F)NC1CCCN(Cc2ccc(Cl)cc2)C1` (stereo not drawn)?
FLuc modulator: 1%; Rab9 prom act: 1%; NPC1 promoter act: -38%; ELG1 genotox: -8%

How did O=C(Nc1ccc(C(=O)Oc2ccccc2)c(O)c1)c1ccccc1 do in these assays?
FLuc modulator: inconclusive; Rab9 prom act: 28%; KinaseGlo FLuc: -4%; NPC1 promoter act: 11%; ELG1 genotox: 1%; SMN2 splice up: -16%

How did COc1ccc(-c2csc(=NCCO)n2-c2ccccc2)cc1 do in these assays?
FLuc modulator: 19µM*; Rab9 prom act: 9%; NPC1 promoter act: 18%; ELG1 genotox: 13%

What do the screens show for `COc1cc(OC)c2c(=O)c(O)c(-c3ccc(OC)c(OC)c3)oc2c1`?
KinaseGlo FLuc: -1%; SMN2 splice up: -4%

What do the screens show for `CSC(=S)N/N=C/c1ccc(Br)cc1`?
FLuc modulator: -17%; Rab9 prom act: -1%; KinaseGlo FLuc: 1%; NPC1 promoter act: -4%; ELG1 genotox: -2%; SMN2 splice up: 10%

How did Cc1nn(C)c(C)c1CNC(=O)Nc1ccc(Cl)cc1 do in these assays?
FLuc modulator: inconclusive; Rab9 prom act: 3.2µM*; KinaseGlo FLuc: 2%; NPC1 promoter act: inconclusive; ELG1 genotox: inconclusive; SMN2 splice up: 27%

What do the screens show for `COc1ccc(NC(=O)c2cc3ccccc3o2)c(OC)c1`?
FLuc modulator: 5.4µM*
